Bioassay records from PubChem BioAssay.
D3 antag: D3 dopamine receptor (human) antagonism. max response, negative = inhibition, %. 360,000 tested, 2.5% active. P35462. D3R cells, DiscoveRx beta-arrestin luminescence, antagonist mode; hits give low values; in the data active = max response below about -50%; inconclusive = no clear call, values can overlap the other calls; note: % is set by controls: 0 for no effect and ±100 for the full control effect
Target sequence (P35462 whole entry, looked up): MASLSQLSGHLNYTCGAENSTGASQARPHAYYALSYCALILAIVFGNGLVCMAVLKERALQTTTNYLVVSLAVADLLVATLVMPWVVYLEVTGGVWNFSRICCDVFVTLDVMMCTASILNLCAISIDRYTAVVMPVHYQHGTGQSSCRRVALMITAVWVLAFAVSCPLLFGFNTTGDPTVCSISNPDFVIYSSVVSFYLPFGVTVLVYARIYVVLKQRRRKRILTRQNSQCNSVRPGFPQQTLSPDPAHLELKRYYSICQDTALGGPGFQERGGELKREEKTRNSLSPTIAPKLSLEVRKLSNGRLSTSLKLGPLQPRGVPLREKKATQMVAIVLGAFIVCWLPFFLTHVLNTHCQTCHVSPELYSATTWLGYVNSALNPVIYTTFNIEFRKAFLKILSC
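Cells expressing the human receptor were seeded at 1500 cells/well, incubated overnight at 37 degrees C in 5% CO2, then exposed to library compounds with dopamine controls for 90 minutes at 37 degrees C before luminescent detection.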
D3 ag: agonists of human D3 dopamine receptor; D3R DiscoveRx beta-arrestin cells, luminescence, 90 min; max activation, %; 410,000 tested, 0.58% active; in the data active = max activation above about 30%; note: 0% is about no effect
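Agonist-mode cell screen: cells plated at 1500/well and incubated overnight at 37 °C, then exposed to library compounds for 90 min at 37 °C. Detection reagent was added for 30–60 min at room temperature, and luminescence was read.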
IL1B secr inh: inflammasome signaling inhibition, IL-1 beta readout. THP-1 LPS/ATP IL-1B secretion, AlphaLISA, 16 h; hits give low values. activity change, % at 57.5 µM. 360,000 tested, 4.7% active. AID 743279; in the data active = activity change below about -50%; inconclusive = mostly about -30% to -49%; note: % is set by controls: 0 for no effect and ±100 for the full control effect
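THP-1 cells pretreated 1 hr with compounds (up to 57.5 uM final), then stimulated with LPS (250 ng/mL final) plus ATP (1.25 mM final); secreted IL-1B measured by AlphaLISA after 16 hr, decreased signal indicating inhibition.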
DT40 TDP1 CPT: growth inhibition of DT40 Tdp1-/-;hTDP1 cells with camptothecin (screen for TDP1 inhibitors); Potency, µM (titrated, usually from 46.2 µM), inactives show at the top dose activity change, negative = growth inhibition, most hits filed as inhibitors; chicken DT40 Tdp1-/-;hTDP1 cells + 20 nM CPT, ATP luminescence, 48 h; 420,000 tested, 12% active; note: potency is the fitted concentration of half-maximal effect; % is set by controls: 0 for no effect and ±100 for the full control effect; nearly all actives have a fitted effect of over 55% in size
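Cell growth measured by CellTiter-Glo luminescence after a minimum 48 h, 37 C compound exposure with 20 nM CPT in Tdp1-knockout DT40 cells stably expressing hTDP1, seeded 400/well; qHTS titration format.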
ClpP mod: qHTS Assay for Activators of ClpP | Potency, µM (series often up to 57.5 µM), for the others: at the highest dose activity change, negative = active | purified B. subtilis ClpP, FRET peptide cleavage, 20 min | 340,000 tested, 1.9% active | ATP-dependent Clp protease proteolytic subunit (Bacillus subtilis (strain 168)), P80244; active = well fitted falling curve with a large enough effect; inconclusive = small, poorly fitted or top-dose-only effect; inactive = no such curve, though single readings can be large or run the other way; note: potency is the fitted concentration of half-maximal effect; the source files actives as falling curves though it sought activators and does not explain the sign; nearly all actives have a fitted effect of over 65% in size
Target sequence (P80244 whole entry, looked up): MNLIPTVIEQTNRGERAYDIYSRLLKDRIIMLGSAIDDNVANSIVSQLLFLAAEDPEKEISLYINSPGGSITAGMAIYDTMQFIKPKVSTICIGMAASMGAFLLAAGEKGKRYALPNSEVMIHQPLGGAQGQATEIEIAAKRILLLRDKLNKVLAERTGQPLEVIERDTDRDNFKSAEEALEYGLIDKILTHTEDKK
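Purified B. subtilis ClpP, 10 microg/mL final in Tris/HCl pH8 with KCl, BSA, glycerol and Tween-20, cleaved an Abz/nitrotyrosine-quenched decapeptide. Fluorescence (ex 320, em 430) was read at 0 and 20 min at room temperature. Delta was normalized to 5.8 microM ADEP and DMSO/no-enzyme controls.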
TDP1 cell noCPT: qHTS for Inhibitors of human tyrosyl-DNA phosphodiesterase 1 (TDP1): qHTS in cells in absence of CPT | DT40 Tdp1-/- hTDP1 cells, no CPT, ATP luminescence, 48 h | Potency, µM (doses to about 46.2 µM), for the others: at the highest dose activity change, negative = growth inhibition, hits mostly inhibitors | 420,000 tested, 15% active | AID 686978, 2013; note: potency is the fitted concentration of half-maximal effect; % is set by controls: 0 for no effect and ±100 for the full control effect; nearly all actives have a fitted effect of over 55% in size
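Growth kinetics read by CellTiter-Glo luminescence after ≥48 hr at 37 °C. Cells: DT40 Tdp1-/- stably carrying human TDP1, 400 per well, compound exposure in the absence of CPT (DMSO vehicle).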
* marks the source's active call; other numbers are inactive results. Shown are actives, neighbours in structure and some others; about 21% of the full set was active somewhere. Unless noted, calls come from the whole dose curve; as a rule, active = well fitted inhibition curve with a large enough effect; inconclusive = small, poorly fitted or top-dose-only effect; inactive = flat fitted curve, though single readings scatter.

Cc1noc(C)c1-c1ccc(C(=O)Nc2ccccc2)c2occc12 was read as D3 antag -2, D3 ag 2, IL1B secr inh -5, DT40 TDP1 CPT 26µM*, ClpP mod 0% and TDP1 cell noCPT inconclusive.
`CCCc1ccc(-c2cc(C(=O)NC3=NCCS3)c3ccccc3n2)cc1` gave D3 antag -5, D3 ag -2, IL1B secr inh -53*, DT40 TDP1 CPT inconclusive, ClpP mod -10% and TDP1 cell noCPT inconclusive.
COc1ccc(CN2CCCC(C(=O)c3ccc4c(c3)OCO4)C2)c(F)c1 (stereo unspecified) was read as D3 antag -59*, D3 ag -4, IL1B secr inh 3, DT40 TDP1 CPT -30%, ClpP mod -9% and TDP1 cell noCPT inconclusive.
`Cn1cccc1/C=N/NC(=O)c1cc2ccccc2cc1O` gave D3 antag -1, D3 ag 1, IL1B secr inh 74, DT40 TDP1 CPT -27% and TDP1 cell noCPT 21µM*.
`O=C(Nc1nc2ccc(S(=O)(=O)N3CCCC3)cc2s1)c1ccc(F)cc1` gave D3 ag 11, DT40 TDP1 CPT inconclusive, ClpP mod inconclusive and TDP1 cell noCPT inconclusive.
NNC(=O)c1nnsc1-c1csnn1 was read as D3 antag -6, D3 ag -11, IL1B secr inh -8, DT40 TDP1 CPT -23%, ClpP mod 0% and TDP1 cell noCPT -4%.
For COc1ccc(OC)c(C2c3[nH]c4ccccc4c3C[C@H]3C(=O)N(C4CC4)CC(=O)N23)c1 (stereo partly specified) the results were D3 antag -1, D3 ag -1, IL1B secr inh -5, DT40 TDP1 CPT -2%, ClpP mod 1% and TDP1 cell noCPT -22%.
O=S(=O)(c1ccc(Oc2ccc(Cl)cc2)c(S(=O)(=O)N2CCCCC2)c1)N1CCCCC1 was read as D3 antag -18, D3 ag -12, IL1B secr inh 13, DT40 TDP1 CPT inconclusive, ClpP mod -2% and TDP1 cell noCPT 15µM*.
COc1ccc(S(=O)(=O)NC2CCCC2)cc1Cl was read as D3 antag 9, D3 ag 8, IL1B secr inh -4, DT40 TDP1 CPT 18%, ClpP mod 2% and TDP1 cell noCPT 7%.
For COc1cc(CNCc2ccc(Br)cc2)cc(OC)c1 the results were D3 antag -7, D3 ag -14, IL1B secr inh -6, DT40 TDP1 CPT inconclusive, ClpP mod -1% and TDP1 cell noCPT inconclusive.
For O=C(COC(=O)CCN1C(=O)C2CC=CCC2C1=O)Nc1ccc(Cl)cc1F (stereo unspecified) the results were D3 antag 9, D3 ag 3, IL1B secr inh 5, DT40 TDP1 CPT -19%, ClpP mod -1% and TDP1 cell noCPT 22%.
`CCc1ccc(-n2cc(-c3ccc(F)cc3)[n+]3c2SCCC3)cc1` gave D3 antag -21, D3 ag -23, IL1B secr inh -91*, DT40 TDP1 CPT 4.6µM* and TDP1 cell noCPT 1.8µM*.
`Cc1ccc(S(=O)(=O)N2C[C@]3(O)C[C@@H]4C(=O)N(c5ccccc5)C(=O)[C@@H]4C[C@]3(OC(=O)NC3CCCC3)C2)cc1` gave D3 antag 18, D3 ag 3, IL1B secr inh -1, DT40 TDP1 CPT inconclusive, ClpP mod -4% and TDP1 cell noCPT 21µM*.
`Cc1ccc2c(c1)c1c3n2CC(=C2C(=O)OC(C)(C)OC2=O)NC3CCC1` (stereo unspecified) gave D3 antag 5, D3 ag 1, IL1B secr inh -1, DT40 TDP1 CPT 21µM*, ClpP mod -6% and TDP1 cell noCPT 21µM*.
O=S(=O)(NCc1nc2cccnc2n1Cc1ccccc1Cl)c1ccc(F)c(Cl)c1 was read as D3 ag 1, DT40 TDP1 CPT inconclusive, ClpP mod -3% and TDP1 cell noCPT inconclusive.
Screening CC(C)CCN(C(=S)Nc1cccc(F)c1)C(C)c1cccs1 (stereo unspecified) returned D3 antag 9, D3 ag -3, IL1B secr inh -2, DT40 TDP1 CPT inconclusive, ClpP mod 2% and TDP1 cell noCPT 1%.
O=C(COc1ccc([N+](=O)[O-])cc1)Nc1ccc2c(c1)CCC2 was read as D3 antag -6, D3 ag -6, IL1B secr inh -27, DT40 TDP1 CPT inconclusive, ClpP mod 0% and TDP1 cell noCPT inconclusive.
For O=C(NC(=S)N1CCc2ccccc21)c1ccccc1Br the results were D3 antag 1, D3 ag -5, IL1B secr inh 15, DT40 TDP1 CPT 18µM*, ClpP mod -4% and TDP1 cell noCPT 21µM*.
`CS/C(=N\S(=O)(=O)c1ccc(F)cc1)c1ccccc1` gave DT40 TDP1 CPT inconclusive, ClpP mod 1% and TDP1 cell noCPT inconclusive.
Cn1nc(C(=O)OCC(=O)Nc2ccc(SC(F)F)cc2)c2ccccc2c1=O was read as D3 antag -6, D3 ag -4, IL1B secr inh 7, DT40 TDP1 CPT -26%, ClpP mod 3% and TDP1 cell noCPT -12%.
`COc1ccc(OCc2n(CC(=O)OC3CC(C)CCC3C(C)C)c3ccccc3[n+]2C)cc1` (stereo unspecified) gave D3 antag inconclusive, D3 ag -24, IL1B secr inh -58*, DT40 TDP1 CPT 3.3µM*, ClpP mod 3% and TDP1 cell noCPT 2.3µM*.
Cc1[nH]c2ccccc2c1Cc1n[nH]c(=S)o1 was read as D3 antag 0, D3 ag -9, IL1B secr inh -4, DT40 TDP1 CPT -11%, ClpP mod -7% and TDP1 cell noCPT 5%.
`Cc1ccc(NC(=O)CN(C)C(=O)COC(=O)[C@@H](NC(=O)c2ccccc2F)C(C)C)cc1` gave D3 antag 15, D3 ag -3, IL1B secr inh 44, DT40 TDP1 CPT -22%, ClpP mod 1% and TDP1 cell noCPT -2%.
